Screening results (PubChem BioAssay)
The entries come from a sample that favours hits as a whole.
Pf Dd2 inh: blocks in vitro growth of P. falciparum Dd2; Potency, µM (top dose mostly 28.9 µM), without a hit: at the highest dose activity, negative = inhibition, actives largely listed as inhibitors; hit rate 4.3% among 120,000; P. falciparum Dd2 growth, SYBR Green, 72 h; active means well fitted inhibition curve with a large enough effect;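 further: plate controls were DMSO vehicle for no effect and reference drug for full effect; nearly all actives have a fitted effect of over 65% in size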
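Infected erythrocytes (Dd2, 0.3% parasitemia, 2.5% hematocrit final) are added to compound in RPMI-1640/Albumax II medium, grown 72 h at 37C in low oxygen, then lysed with saponin/Triton-X containing SYBR Green and read by fluorescence.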
* hit, by the source's call; i = inactive; [ ] = another dose, or the depositor's remark. Potency means the concentration at half of the fitted maximal effect.

SMILES | Pf Dd2 inh
CN(C)CCNC(=O)c1cc(-c2ccc(F)cc2)cc2ncn(C)c12 | i
O=C(C[C@@H]1C[C@H]2O[C@H](CNC3CCOCC3)[C@@H](O)[C@H]2O1)N1CCOCC1 | 13%[44.1 µM]
O=C(O)C1Cn2cccc2C(=O)N1Cc1cccnc1 (stereo not given) | 23%
O=C(C1CCOCC1)N1CCC(Oc2ccccc2-c2nc(-c3ccccc3)no2)C1 (stereo not given) | i
NCCCC(=O)N1CCC2(CC1)CN(C(=O)Cc1ccccc1)CCO2 | 5%
CCc1cccc(-n2c(=O)c3cccnc3n2CC(=O)Nc2c(C)cc(C)cc2C)c1 | -4%
CCOC(=O)C1=C(C)N=C2SC=C(CC(=O)Nc3ccc(OC)cc3)N2C1c1ccccc1F (stereo not given) | 4.5µM*
Cc1cc(-c2cc3c(nc2-c2ccccc2)nc(C(=O)NCCN(C)C)n3C)ccn1 | -20%[44.1 µM]
O=C(c1ccccc1Br)N1CC(n2cc(COc3ccc(F)cc3)nn2)C1 | 11µM*
O=C(CC1CCOCC1)NCCc1ccccn1 | 51%
COc1cccc(C(=O)N2CCC[C@H]2c2nc(-c3ccc(C)cc3)no2)c1 | i
CCN(CC1CCCN(CCc2cccc(OC)c2)C1)C(=O)c1cc(C)no1 (stereo not given) | 10µM*
O=c1[nH]ccn1C1CCN(Cc2ccccc2C(F)(F)F)CC1 | i
CCCCn1cc(S(=O)(=O)c2ccc(F)cc2)c(=O)c2ccccc21 | 18%
CC1=C[C@@H](CN2CCC(C(N)=O)CC2)[C@H](C(C)C)C[C@H]1Cc1nnc(C)o1 | i
CN(CC(=O)N1CCN(Cc2ccccc2)CC(O)C1)C1CCCC1 (stereo not given) | 8.9µM*
COCC(=O)NCCC1CCN(C(=O)Nc2ccc(F)cc2)CC1 | -11%
COc1ccc(NC(=O)N[C@H]2[C@H](O)[C@@H](N3CCN(C)CC3)[C@@H]3OC[C@H]2O3)cc1 | i
COc1ccc(NC(=O)c2c(NCc3cccc(F)c3)sc3c2CCCC3)c(OC)c1 | 8.9µM*
C[C@]1(CO)[C@H]2Cc3sc(NC(=O)c4cccc(F)c4)nc3[C@@H](CC(=O)NCc3ccco3)[C@]2(C)CC[C@H]1O | 8.9µM*
Cc1ccc(CSc2cn(CC(=O)N3CCCCC3)c3ccccc23)cc1 | -19%
CCOc1ccc(CNCCCSc2nnnn2C)cc1OC | -13%[0.594 µM]
CC[C@H]1CN(Cc2ccncc2)CC[C@H]1CC(=O)N1CCC(C(=O)OC)CC1 | 8%[44.1 µM]
CN(C)C1CCCN(C(=O)c2ccc(CN3CCCC3)o2)CC1 (stereo not given) | -6%
C#CCN(C)C(=O)[C@@H]1CCCN1[C@@H](C(=O)NC)c1ccccc1F | 25%[44.1 µM]
SMILES | Pf Dd2 inh
O=C(NCCCN1CCN(c2ccccc2F)CC1)c1cc2c(Cl)nc3ccccc3c2s1 | 2.8µM*
O=[S+]([O-])(c1cccs1)N1CC(Oc2ccc3c(c2)OCO3)C1 | -9%
COC[C@@H]1CN(S(=O)(=O)c2cccc(F)c2)C[C@H]1c1ccccn1 | -6%
CN(C)C[C@@H]1CN(S(C)(=O)=O)C[C@H]1NC(=O)c1c(F)cccc1Cl | 2%
CC1CCN(S(=O)(=O)c2ccc3nc(NCc4ccc(N(C)C)cc4)ccc3c2)CC1 | 11µM*
O=C(NCC(F)(F)F)c1cc(C2CC2)nc2c1c(C1CCCN1)nn2-c1ccccc1 (stereo not given) | 8.9µM*
CCOc1ccccc1C(=O)N1CCc2[nH]nc(C(=O)NCCCc3ccccc3)c2C1 | -16%
Cc1ccc(C(=O)Nc2nc3n(n2)C(c2ccc(F)cc2)C=C(c2ccccc2)N3)cc1 (stereo not given) | 6.3µM*
COc1ccc([C@@H](NC(=O)c2ccc3nnnn3c2)C2CC(O)C2)cn1 (stereo not given in full) | -7%
Cc1ccc(C#N)c(N2CCCC(c3nnc(Cn4cccn4)n3C)C2)n1 (stereo not given) | -10%
CCc1ncc2c(N3CC4CCC(C3)N4CC(F)(F)F)nc3ccccc3n12 | 3.2µM*
CC(C)C[C@@H]1N[C@H](C(=O)NCc2ccco2)Cc2cn(Cc3nccn3C)c3cccc1c23 | -16%
COc1ccccc1CNC(=O)C1CCN(C(=O)c2nnn3c2COC(c2ccc(C)cc2)C3)CC1 (stereo not given) | 5%
O[C@@H]1CN(CC2CCNCC2)CC[C@H]1c1ccc2ccccc2c1 | 11µM*
CC1=C[C@@H](CNC(=O)NC2CCCCC2)[C@H](C(C)C)C[C@H]1Cc1nc2ccc(C)cc2[nH]1 | -19%[44.1 µM]
COCCN1CCCCCC(O)c2cc(C(=O)N3CCCCCC3)ccc21 (stereo not given) | i
O=C(Cc1cccc(Cl)c1)N1CCC(Oc2ncccc2C(=O)N2CCCCC2)C1 (stereo not given) | 7.9µM*
O=C(Cn1nc2n(c1=O)CCCC2)NCc1ccccc1Cl | i
O=C(Nc1cccc(-c2nnc3n2CCCC3)c1)c1ccccc1Cl | 5.6µM*
N#Cc1ccc(CN2CCC3(CC2)COc2ccccc2C(=O)N3)cc1 | 2.5µM*
Cc1ccsc1C(=O)NCCc1noc(-c2ccccc2)n1 | i
CCS[C@H]1CCN2C(=O)c3ccccc3NC(=O)[C@H]12 | 4%[44.1 µM]
Cc1c(CO)cccc1NC(=O)c1ccc(CN2CCCC(C)C2)cc1 (stereo not given) | -8%
C=CCc1ccccc1OCCN(C)Cc1ncnn1CC | -13%
COc1ccc(CC(=O)N2CCC3(CC2)CN(C(=O)c2ccc(Cl)cc2)CCO3)cc1 | -8%
SMILES | Pf Dd2 inh
CC(C)NC(=O)N(C1CC1)C1CCOC2(CCN(C(=O)Nc3ccccc3F)CC2)C1 (stereo not given) | -6%
CCNC(=O)N[C@H]1CO[C@H]2[C@@H]1OC[C@@H]2n1nnnc1Oc1ccccc1 | 30%[44.1 µM]
O[C@]12CCNC[C@H]1CN(Cc1cccc(N3CCOCC3)c1)CC2 | -4%
CC1=C[C@@H](CNC(=O)Cc2ccccc2)[C@H](C(C)C)C[C@H]1Cc1nc2ccncc2[nH]1 | -10%[44.1 µM]
O=C(NCc1ccccc1F)[C@H]1CN(Cc2ccccc2)C[C@H]1C(=O)O | -24%
CCc1ccc(C(=O)N2CCC(Cc3nc(-c4ccc(F)cc4)no3)CC2)cc1 | i
CCN(CC)S(=O)(=O)c1ccc2oc(C(=O)N(C)Cc3ccccc3)c(C)c2c1 | -22%
O=C(c1ccccc1)N1Cc2[nH]cnc2C[C@H]1c1nc(-c2ccc(Cl)cc2)no1 | i
O=C(NC1CCN(c2cc(-c3cccs3)[nH]n2)C1)c1ccccc1Br (stereo not given) | i
O=C(NCCn1ccn2nc(-c3ccc(F)cc3)cc2c1=O)c1c(F)cccc1F | i
O=C(C1CCC1)N1CCCC(Cc2nncn2CC2CC2)C1 (stereo not given) | 1%
O=C(COc1ccc(F)cc1)N1CCC(CCOc2ccccc2F)C1 (stereo not given) | i
O=C1[C@@H]2C[C@@H](CN2C(=O)Cc2ccccc2)Oc2ccccc2N1CC1CC1 | -22%[44.1 µM]
COC[C@@H]1CN(C(=O)CCn2cccn2)C[C@H]1c1ccncc1 | 19%
CNC(=O)[C@@H]1CN(C(=O)NCc2ccco2)C[C@H]1c1nc(C)no1 | 7%
Cc1ncoc1C(=O)N[C@H](c1ccc2c(c1)CCO2)C1CC(O)C1 (stereo not given in full) | 5%
O=C(Cn1ccn2nc(-c3ccccc3)c(CO)c2c1=O)Nc1ccc(C(F)(F)F)cc1 | 25%
Cc1noc(-c2ccn3c(CNC(=O)c4ccc(F)cc4Cl)nnc3c2)n1 | -22%
